# Measured values reported in PubChem BioAssay (NCI).
# About 79,000 compounds went through this panel and 15% of them were active in at least one assay; those are over-represented in the sample as a whole. Values without a mark were called inactive. Active and inactive are the calls of the source. Rule as the data show it: active = growth inhibition above about 70%; inactive = the rest.
# Assays:
# [1] = NCI Yeast Anticancer Drug Screen. Data for the rad50 strain (AID 155);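 also: 0% = growth of vehicle-only cultures of the same strain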; conditions: S. cerevisiae rad50 strain growth inhibition, active compounds read high
# Summary of the method: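 Cells are treated with compound, grown, and their growth is then scored against vehicle-only cultures of the same repair-deficient yeast strain.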
# [2] = NCI Yeast Anticancer Drug Screen. Data for the mec2-1 strain (AID 157); conditions: S. cerevisiae mec2-1 strain, active compounds read high
# Summary of the method: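 Growth inhibition is read against vehicle-treated controls after compound exposure of the mec2-1 yeast strain, which is defective in DNA damage repair or cell cycle control.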
# [3] = NCI Yeast Anticancer Drug Screen. Data for the sgs1 mgt1 strain (AID 161);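 also: 0% = growth of cultures given vehicle only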; conditions: S. cerevisiae sgs1 mgt1 strain, active compounds read high
# Summary of the method: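 This yeast growth screen uses a strain with defined DNA-repair lesions; compound-treated growth is compared with vehicle-treated growth.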
# [4] = NCI Yeast Anticancer Drug Screen. Data for the cln2 rad14 strain (AID 165);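 also: 0% = growth equal to vehicle treated cultures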; conditions: S. cerevisiae cln2 rad14 strain, active compounds read high
# Summary of the method: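 Growth inhibition, relative to vehicle-treated controls, is the read-out. The test organism is a yeast strain with defined genetic alterations, cln2 rad14.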
# [5] = NCI Yeast Anticancer Drug Screen. Data for the bub3 strain (AID 167); conditions: S. cerevisiae bub3 mutant strain, active compounds read high
# Summary of the method: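 Part of a panel of yeast mutants defective in DNA damage repair or cell cycle regulation. Each strain is grown with compound, and inhibition is calculated relative to solvent-treated cultures.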
# [6] = NCI Yeast Anticancer Drug Screen. Data for the mlh1 rad18 strain (AID 175); conditions: S. cerevisiae mlh1 rad18 strain growth inhibition, active compounds read high
# Summary of the method: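 Cells of a genetically altered yeast strain, deficient in DNA damage repair, were treated with compound. Their growth was then compared with that of vehicle-treated cultures to give inhibition.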
# [7] = at 5.0 µM (retest, dose inferred, filed as 0.5)
# [8] = at 50.0 µM (retest, dose inferred, filed as 5.0)
Structure (SMILES),"growth inhibition [1, 7] [%]","growth inhibition [1, 8]",growth inhibition ([1]; at 50.0 µM),"growth inhibition [2, 7] [%]","growth inhibition [2, 8]",growth inhibition ([2]; at 50.0 µM),"growth inhibition [3, 7] [%]","growth inhibition [3, 8]",growth inhibition ([3]; at 50.0 µM),"growth inhibition [4, 7] [%]","growth inhibition [4, 8]",growth inhibition ([4]; at 50.0 µM),"growth inhibition [5, 7] [%]","growth inhibition [5, 8]",growth inhibition ([5]; at 50.0 µM),"growth inhibition [6, 7] [%]","growth inhibition [6, 8]",growth inhibition ([6]; at 50.0 µM)
CCN(CC)CCOC(=O)Nc1cc(Cl)cc(Cl)c1,50,68%,71% (active),37,60%,47.1%,52,87% (active),68.5%,36,62%,58.2%,47,69%,61.2%,59,86% (active),54.8%
CCOC(=O)C1c2[nH]c3ccccc3c2CCN1C(=O)c1ccc(OC)o1 (stereo not given),0,71% (active),83.5% (active),-36,60%,79.8% (active),13,80% (active),82% (active),7,81% (active),67.7%,-17,76% (active),84.3% (active),-12,73% (active),83.2% (active)
Cc1ccc[n+](CC(=O)C2CCC3CC4CCCCC4CC3C2)c1 (stereo not given),-2,38%,22.4%,-1,34%,17.7%,-27,19%,37.4%,0,31%,-3.75%,1,29%,18.8%,-2,43%,59%
COc1cccc2c1C(=O)c1c(O)c(CCl)cc(O)c1C2=O,44,97% (active),94% (active),23,91% (active),76.5% (active),47,96% (active),95.2% (active),17,96% (active),91.5% (active),3,49%,21.8%,35,97% (active),94.6% (active)
O=C(CSSCC(=O)Nc1ccccc1)Nc1ccccc1,-6,15%,29.6%,1,35%,17.5%,1,-10%,54.8%,-5,10%,48.2%,-12,6%,22.8%,-12,19%,22%
CCN(CC)COC(=S)S,8,99% (active),97.7% (active),-3,100% (active),83.1% (active),11,99% (active),99% (active),5,97% (active),44%,-11,99% (active),97.3% (active),15,99% (active),98.5% (active)
Cc1ccc(C)c(N2C(=O)C(=O)c3c(C)ccc(C)c32)c1,12,96% (active),99% (active),13,66%,99% (active),12,98% (active),97.7% (active),27,23%,89.8% (active),8,10%,97.8% (active),14,80% (active),98.8% (active)
Brc1ccc(N=NN2CCCC2)cc1,14,12%,74% (active),0,8%,59.6%,33,33%,86.4% (active),36,36%,68%,30,37%,85.6% (active),7,5%,86.1% (active)
CCOC(=O)c1ccc(-c2cccs2)n1C,-14,6%,65.9%,-1,-6%,43.8%,-12,-3%,61.9%,28,0%,23.4%,-12,1%,67.8%,-9,-1%,43.2%
CCOC1(OCC)Cc2nc3ccccc3cc21,4,94% (active),96.7% (active),-2,96% (active),96.8% (active),2,96% (active),95.5% (active),0,91% (active),92.5% (active),-2,93% (active),96.7% (active),3,95% (active),97.2% (active)
